# Assay outcomes (PubChem)
# hcDAF12 agonist = H. contortus DAF-12 nuclear receptor activators, primary screen, cell-based, luminescence, HEK293, lit1-tk-luc reporter; HEK293 hcDAF-12 lit1-tk-luc reporter; 0% DMSO, 100% Δ7-dafachronic acid; activation, % at 6.8 µM; actives 1.4% (n = 370,000); AID 652067, 2013;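 active means activation above the mean of all tested compounds plus 3 SD, cut at about 5.5% in these data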;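 further: 100% = response to 3 µM Δ7-dafachronic acid high control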
# DAX1 inh-1 = DAX1 (NR0B1) inhibitors, primary screen, cell-based, HEK293, Gal4-DAX1, luciferase luminescence | Nuclear receptor subfamily 0 group B member 1 (Homo sapiens), P51843 | HEK293 Gal4-DAX1 luciferase reporter | inhibition, % at 6.75 µM | actives 0.99% (n = 340,000);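 active means inhibition above the mean over all tested compounds plus 3 SD, cut at about 4.2% in these data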;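 further: 0% = DAX1-transfected cells with DMSO and 100% = empty-vector control cells with DMSO; inhibition shows as a rise in luminescence from relieved DAX1 repression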
# Target sequence (P51843 207-470 limits assumed): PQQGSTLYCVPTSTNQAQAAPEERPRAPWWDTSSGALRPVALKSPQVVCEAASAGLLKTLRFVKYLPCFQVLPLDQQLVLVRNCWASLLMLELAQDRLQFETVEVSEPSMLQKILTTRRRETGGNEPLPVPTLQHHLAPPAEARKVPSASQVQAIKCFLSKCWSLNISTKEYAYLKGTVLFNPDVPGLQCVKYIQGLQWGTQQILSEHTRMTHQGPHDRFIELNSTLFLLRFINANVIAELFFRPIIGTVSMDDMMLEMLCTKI
# DAX1 inh-2 = DAX1 (NR0B1) inhibitors on StAR promoter, primary screen, cell-based, luminescence, SF-1 (NR5A1), full-length DAX-1. AID 652010, 2013. inhibition, % at 6.8 µM. actives 1.1% (n = 370,000). HEK293T StAR-luciferase reporter, SF-1/DAX-1 repression relief;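 active means inhibition above the mean over all tested compounds plus 3 SD, cut at about 3.6% in these data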;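 further: 0% = DAX-1 cells with DMSO and 100% = cells lacking DAX-1 with DMSO; higher inhibition means more luminescence from relief of DAX-1 repression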
# ssDAF-12 act = S. stercoralis DAF-12 nuclear receptor activators, primary screen, cell-based, luminescence, HEK293, GRIP1 co-expression, lit1-tk-luc; Nuclear hormone receptor DAF-12 (Strongyloides stercoralis); HEK293 ssDAF-12/GRIP1 lit1-tk-luc reporter; % of 3 µM dafachronic acid response; activation, % at 6.8 µM; actives 1% (n = 370,000); AID 652126, 2013;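 active means activation above the mean over all tested compounds plus 3 SD, cut at about 0.9% in these data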;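 further: 0% = DMSO-only wells and 100% = 3 µM delta7-dafachronic acid wells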
# hgDAF-12 ag = H. glycines DAF-12 receptor agonists, primary screen, cell-based, luminescence, HEK293, GAL4 fusion, UAS-luciferase; Nuclear hormone receptor DAF-12 (Heterodera glycines), GAL4 fusion; HEK293 GAL4-hgDAF12 UAS-luciferase reporter, agonist luminescence; normalized to butyrate control; activation, % at 6.8 µM; actives 1.8% (n = 370,000);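 active means activation above a cutoff set at the mean of all screened compounds plus 3 SD, cut at about 10% in these data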;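 further: 0% = DMSO wells and 100% = sodium butyrate wells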
# DAX1 conf = DAX1 (NR0B1) inhibitors relieving SF-1 repression, confirmation, cell-based, luminescence, HEK293T, full-length DAX-1, SF-1 activated StAR promoter. shares compounds with DAX1 inh-2. HEK293T StAR-promoter luciferase reporter, SF-1/DAX-1 repression. inhibition, % at 6.8 µM. actives 87% (n = 2,400). AID 652134, 2013;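 active means inhibition above the average of every tested compound plus 3 SD, cut at about 3.8% in these data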;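 further: 0% = DAX-1 cells with DMSO and 100% = no DAX-1 control cells with DMSO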
# Target sequence (P51843 whole entry, looked up): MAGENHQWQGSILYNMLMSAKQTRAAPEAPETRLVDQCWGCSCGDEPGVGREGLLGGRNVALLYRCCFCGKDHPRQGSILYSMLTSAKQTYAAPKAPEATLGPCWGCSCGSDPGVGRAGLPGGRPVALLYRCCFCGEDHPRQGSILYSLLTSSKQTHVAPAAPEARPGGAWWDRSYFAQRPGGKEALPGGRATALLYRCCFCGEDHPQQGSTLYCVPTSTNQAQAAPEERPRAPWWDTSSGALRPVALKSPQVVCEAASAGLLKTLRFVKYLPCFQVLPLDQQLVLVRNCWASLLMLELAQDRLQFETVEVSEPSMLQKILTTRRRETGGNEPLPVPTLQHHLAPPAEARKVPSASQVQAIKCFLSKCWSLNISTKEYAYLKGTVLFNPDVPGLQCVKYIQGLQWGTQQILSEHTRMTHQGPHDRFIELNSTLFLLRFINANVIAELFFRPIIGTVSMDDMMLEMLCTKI
# SF1 AF2mut Luc = StAR reporter signal changes without DAX1, counter-screen for DAX1 inhibitor project, cell-based, luminescence, AF-2 mutant SF-1, transactivation. actives 78% (n = 2,400). HEK293 StAR-luciferase, SF-1 AF2 mutant. shares compounds with DAX1 inh-2. inhibition, % at 6.8 µM;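 active means inhibition above the mean of all tested compounds plus 3 SD, cut at about 3% in these data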;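 further: 0% = DAX-1 transfected cells with DMSO and 100% = cells without DAX-1 with DMSO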
# LXR ag = LXR agonists, Gal4 luciferase reporter, confirmation, counter-screen for hcDAF-12 agonist project, cell-based, luminescence, HEK293, H. contortus campaign. shares compounds with hcDAF12 agonist. HEK293 Gal4-LXR tk-luc reporter, 24 h; normalized: DMSO 0%, positive control 100%. activation, % at 6.8 µM. 3,400 tested, under 10 active;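 active means mean percent activation of the reporter above a cutoff set as the average over tested compounds plus their standard deviation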
# hcDAF12 ag = H. contortus DAF-12 receptor agonists, confirmation, cell-based, luminescence, HEK293, lit1-tk-luc, triplicate; shares compounds with hcDAF12 agonist; activation, % at 6.8 µM; AID 743032, 2013; HEK293 hcDAF-12 lit1-tk-luc reporter; % of Δ7-dafachronic acid response; actives 61% (n = 3,400);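 active means mean activation across triplicate tests above the threshold derived from the earlier primary screen, cut at about 5.5% in these data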;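 further: 0% = DMSO only wells and 100% = 3 µM Δ7-dafachronic acid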
# hgDAF12 ag = H. glycines DAF-12 receptor agonists, confirmation, cell-based, luminescence, HEK293, GAL4-LBD fusion | AID 743050, 2013 | shares compounds with hgDAF-12 ag | HEK293 GAL4-hgDAF12 luciferase reporter, agonist mode; percent of butyrate response | activation, % at 6.8 µM | actives 80% (n = 3,300);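 active means mean activation over triplicate wells above the hit cutoff derived from the earlier primary screen, cut at about 11% in these data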;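 further: 0% = DMSO low control and 100% = 2 mM sodium butyrate high control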
# LXR ag 2 = LXR agonists, Gal4 luciferase reporter, confirmation, counter-screen for hgDAF-12 agonist project, cell-based, luminescence, HEK293, H. glycines campaign | shares compounds with hgDAF-12 ag | 24 h | activation, % at 6.8 µM | 3,300 tested, under 10 active | AID 743051, 2013;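 active means mean activation of the triplicate above a set limit carried over from the primary screen, none filed active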
# Starred values were filed as active, the others as inactive; . = not tested or not shown. Most compounds without a hit are left out; they make up all but 4.1% or so of the library.
SMILES,hcDAF12 agonist,DAX1 inh-1,DAX1 inh-2,ssDAF-12 act,hgDAF-12 ag,DAX1 conf,SF1 AF2mut Luc,LXR ag,hcDAF12 ag,hgDAF12 ag,LXR ag 2
Cc1ccc(-n2c(Cc3cccs3)nnc2SCc2ccc([N+](=O)[O-])cc2)cc1,-3.0,.,-0.6,-2.2,-3.0,.,.,.,.,.,.
O=C(Nc1cnn(C23CC4CC(CC(C4)C2)C3)c1)c1cnn2cccnc12,4.1,0.4,5.8*,1.2*,13.7*,10.3*,5.9*,.,.,14.8*,0.8
CN(Cc1ccccc1F)C(=O)C1CCCN(c2ncccn2)C1 (stereo unspecified),-1.8,.,-0.8,-1.0,2.6,.,.,.,.,.,.
Cc1noc(C)c1-c1ccc(C(=O)Nc2ccccc2)c2occc12,5.4,.,9.7*,1.0*,18.4*,11.5*,1.7,.,.,12.9*,0.9
COC(=O)[C@]12C[C@H](CC(=O)NCc3ccccc3)C(=O)N(CCc3ccc(OC)c(OC)c3)C1=C[C@H](COCc1ccccc1)O[C@@H]2C,-3.6,.,-0.8,-1.8,1.2,.,.,.,.,.,.
CCCN1CCS(=O)(=O)N(Cc2cn(Cc3ccc(C)cc3)nn2)C(C(=O)OC)C1 (stereo unspecified),0.1,.,-0.4,-1.3,-3.2,.,.,.,.,.,.
O=C(O)c1ccc(N=Nc2c(O)[nH]c3ccccc23)cc1,12.1*,-2.0,5.9*,2.0*,15.8*,10.6*,5.7*,1.5,9.9*,16.8*,1.1
CCOC(=O)c1cc(-c2ccc3c(c2)OCCO3)n[nH]1,5.3,5.8*,5.3*,-0.1,19.1*,12.6*,9.9*,.,.,17.1*,0.8
CCOC(=O)C(C(=O)Nc1nc2ccccc2s1)C1CCCCC1 (stereo unspecified),2.3,3.4,-0.2,-0.2,3.3,.,.,.,.,.,.
COC(=O)N/N=C(\CCC(=O)O)c1cccs1,-1.1,2.6,0.3,-1.3,2.6,.,.,.,.,.,.
Oc1ccccc1-c1cc(-c2ccc3c(c2)OCCO3)n[nH]1,8.9*,0.5,5.9*,1.0*,13.3*,6.0*,1.6,2.3,11.9*,24.3*,1.3
CC(=O)c1ccc(NC(=O)c2ccc(C)c(Br)c2)cc1,5.7*,3.3,4.9*,-0.3,16.2*,11.9*,9.4*,.,.,18.2*,0.7
Cn1c(NC(=O)CCC2CCCCC2)cc(=O)n(C)c1=O,5.5,3.1,5.6*,-0.5,13.7*,12.0*,6.0*,.,.,11.8*,0.7
Cc1ccc(S(=O)(=O)NCC(=O)OCC(=O)Nc2ccc(C)c(S(=O)(=O)N3CCOCC3)c2)cc1,-0.2,0.3,0.6,-1.3,-3.7,.,.,.,.,.,.
O=C(NC1CCCCC1)O[C@H]1CC[C@@]23CCCN2C(=O)CCC[C@H]3C1,-0.3,.,.,-1.6,-3.0,.,.,.,.,.,.
O=C(N/N=C/c1ccccc1[N+](=O)[O-])c1ccc2c(c1)OCCO2,6.2*,-5.5,5.6*,0.9,23.8*,10.8*,4.8*,.,.,15.4*,1.0
COc1ccc2oc(C(=O)Nc3nccs3)c(C)c2c1,8.2*,2.4,12.2*,0.5,18.2*,11.0*,7.7*,1.5,10.1*,22.9*,1.2
c1ccc(N=NC2=NN(c3ccccc3)CS2)cc1,15.8*,3.2,6.5*,1.7*,16.0*,7.0*,3.4*,0.7,8.3*,11.7*,0.4
COc1cccc2cc(-c3csc(NC(=O)CCC(=O)NCCCN4CCC(C)CC4)n3)c(=O)oc12,6.2*,-2.6,4.5*,1.6*,15.5*,16.4*,3.8*,.,.,14.0*,0.8
Cc1nn(-c2ccccc2)c(Cl)c1/C=N/Nc1ccc(Cl)c(C(=O)O)c1,9.9*,-5.0,7.5*,1.2*,23.7*,15.8*,7.9*,2.1,11.5*,27.2*,1.5
Cc1ccc(NC(=O)COc2ccccc2[N+](=O)[O-])nc1,7.3*,-1.0,4.7*,1.7*,18.0*,10.8*,5.9*,1.6,9.3*,12.3*,0.8
CCN(CC)c1ccc(/C=N/NC(=O)c2cc3ccccc3[nH]2)cc1,0.2,-0.1,-0.4,-0.3,3.4,.,.,.,.,.,.
COc1ccc(C(=O)Nc2ccc(/C(C)=N/NC(=O)c3ccncc3)cc2)cc1,1.1,0.6,1.2,0.4,9.4,.,.,.,.,.,.
N#C/C(=N\Nc1ccc(F)cc1)C(=N)N1CCCCC1,8.1*,5.3*,6.0*,0.9*,18.2*,17.8*,7.1*,1.4,4.7,17.9*,0.8
COc1ccc2nc3sc(C(=O)N4CCN(C)CC4)cc3cc2c1,0.4,0.8,1.0,-1.4,0.7,.,.,.,.,.,.
Cc1ccc2c(c1)N(CCCC(=O)N(C)Cc1ccccc1Cl)C(=O)CO2,-2.9,.,-0.9,-1.2,-2.0,.,.,.,.,.,.
CC(=O)c1sc(NC(=O)c2ccc(C(C)(C)C)cc2)nc1C,6.2*,1.2,7.6*,0.6,13.3*,14.3*,9.6*,.,.,18.6*,1.0
